Bioassay records from PubChem.
FH mod: Identification of activators of human fumarate hydratase by quantitative high-throughput screening; AID 1347055, 2019; actives 0.22% (n = 54,000); Fumarate hydratase, mitochondrial (Homo sapiens), P07954; FH coupled MDH/diaphorase resazurin fluorescence, 15 min; Potency, µM (doses to about 79.9 µM), for the others: top-dose activity change, negative = inhibition, hits mostly inhibitors; note: potency is the fitted concentration of half-maximal effect; % is set by controls: 0 for no effect and ±100 for the full control effect; the screen sought activators but most active calls are inhibition curves; nearly all actives have a fitted effect of over 45% in size
HTT promoter inh: Primary qHTS for Identification of Small Molecule Inhibitors of Huntingtin Promoter Activity; HEK293 HTT promoter firefly luciferase reporter, 24 h; Potency, µM (highest dose often 57.5 µM), for the others: at the highest dose activity change, negative = inhibition, usual class: inhibitors; actives 0.93% (n = 48,000); note: potency is the fitted concentration of half-maximal effect; nearly all actives have a fitted effect of over 50% in size
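Quantitative HTS used concentration series of up to 57.5 uM final on HEK293 luciferase reporter cells, 24 h at 37 degrees C. Readout was Dual-Glo firefly luminescence.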
NTMT1 inh: Primary qHTS for Inhibitors of N-terminal methyltransferase 1 (NTMT1): MTaseGlo Assay. Potency, µM (top dose mostly 114 µM), for the others: at the highest dose activity change, negative = inhibition, actives largely listed as inhibitors. AID 1645870, 2021. N-terminal Xaa-Pro-Lys N-methyltransferase 1 (Homo sapiens), Q9BV86. actives 2.5% (n = 59,000). NTMT1 MTase-Glo SAH luminescence, purified enzyme;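 note: potency is the fitted concentration of half-maximal effect; plate controls were DMSO vehicle for no effect and no enzyme for full effect; nearly all actives have a fitted effect of over 65% in size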
GPR32 ag: qHTS for Agonists of Human Resolvin D1 Receptor DRV1 | AID 1346428, 2018 | actives 2.5% (n = 48,000) | Probable G-protein coupled receptor 32 (Homo sapiens), O75388 | activation, % at 76.9 µM | CHO-K1 GPR32 beta-arrestin PathHunter luminescence, 90 min; zero percent set by DMSO-only wells;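 active = activation of at least 60% and not above a set upper limit, about 1 call in 100 departs from these limits; inconclusive = activation of 40% to 60%, or above that upper limit; inactive = activation under 40%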; note: 0% is about no effect
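Agonism was scored as beta-arrestin recruitment to ProLink-fused GPR32 in stably transfected CHO-K1 cells, giving a chemiluminescent beta-Gal signal; compounds were incubated 90 min at 37 °C.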
HTT-AS promoter: Primary qHTS for Identification of Small Molecule Activators of Huntingtin-Antisense Promoter Activity; HEK293 HTT-AS promoter firefly luciferase reporter, 24 h; response scale: percent change from vehicle, -100% = no light; Potency, µM (highest dose often 57.5 µM), without a hit: top-dose activity change, positive = activation, hits mostly activators; actives 0.24% (n = 48,000); AID 1508624, 2021; note: potency is the fitted concentration of half-maximal effect; nearly all actives have a fitted effect of over 55% in size
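Firefly luciferase readout (Dual-Glo, 10 min RT) after 24 h, 37 °C compound exposure (final up to 57.5 uM) of HEK293 reporter cells cultured 24 h beforehand; PTC124 at 50 uM final as control inhibitor; activity scaled vehicle 0%, zero RLU -100%.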
DYRK1A inh-1: Assay for Inhibitors of Dual-Specificity Tyrosine-(Y)-Phosphorylation Regulated Kinase 1A (Kinase-Glo assay) | shares compounds with NTMT1 inh | recombinant DYRK1A, Kinase-Glo ATP depletion luminescence | Potency, µM (doses to about 76.9 µM), without a hit: at the top dose activity change, negative = inhibition, most hits filed as inhibitors | actives 80% (n = 100)
CLK4 inh-1: Confirmation Assay for Inhibitors of CDC-like Kinase 4 (Kinase-Glo Assay): SAR round 2; recombinant Clk4, Kinase-Glo ATP luminescence, 4.5 h; shares compounds with NTMT1 inh; AID 493204, 2011; actives 90% (n = 90); Potency, µM (highest dose often 76.9 µM), inactives show at the top dose activity, negative = inhibition, actives largely listed as inhibitors
Target sequence (Q9HAZ1 whole entry, looked up): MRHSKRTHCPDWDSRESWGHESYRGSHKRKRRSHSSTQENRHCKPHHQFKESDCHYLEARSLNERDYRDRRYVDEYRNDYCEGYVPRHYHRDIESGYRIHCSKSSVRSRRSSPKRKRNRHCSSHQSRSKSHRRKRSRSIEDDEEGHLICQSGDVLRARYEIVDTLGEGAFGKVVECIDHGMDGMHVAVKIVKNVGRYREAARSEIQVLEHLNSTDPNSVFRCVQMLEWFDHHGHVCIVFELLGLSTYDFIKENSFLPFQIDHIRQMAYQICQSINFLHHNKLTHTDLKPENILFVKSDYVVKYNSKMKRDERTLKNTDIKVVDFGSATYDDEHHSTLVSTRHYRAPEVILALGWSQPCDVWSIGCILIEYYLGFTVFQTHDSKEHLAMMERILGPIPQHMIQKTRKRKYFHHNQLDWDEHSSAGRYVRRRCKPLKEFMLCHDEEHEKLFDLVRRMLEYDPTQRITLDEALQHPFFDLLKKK
CLK4 inh-2: Kinase Inhibition Study on Inhibitors of CDC-like Kinase 4 (Reaction Biology data): SAR round 2 | shares compounds with NTMT1 inh | Reaction Biology kinase assay, 10 uM ATP | Potency, µM, most hits filed as inhibitors | actives 100% (n = 65); calls by dose curve
DYRK1A inh-2: Kinase Inhibition Study on Inhibitors of Dyrk1a (Reaction Biology data). actives 90% (n = 65). Potency, µM, most hits filed as inhibitors. shares compounds with NTMT1 inh. AID 504424, 2011. Reaction Biology kinase assay, 10 uM ATP;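 active = compounds that showed inhibition of Dyrk1a and received a fitted potency; inactive = compounds that showed no inhibition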
CLK2 RBC: Kinase Inhibition Study on Inhibitors of CDC-like Kinase 2 (Reaction Biology data); Reaction Biology kinase assay, 10 uM ATP; actives 90% (n = 65); shares compounds with NTMT1 inh; AID 504427, 2011; Potency, µM, hits mostly inhibitors;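 active = compound that inhibits Clk2 kinase in the dose series, with an IC50 potency reported; inactive = no inhibition seen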
CLK3 inh: Kinase Inhibition Study on Inhibitors of CDC-like Kinase 3 (Reaction Biology data) | shares compounds with NTMT1 inh | recombinant CLK3 kinase assay, 10 uM ATP | Potency, µM, usual class: inhibitors | actives 40% (n = 65);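 active = compounds that inhibited Clk3 enough in the ten-dose series to give a half-maximal potency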
DYRK1B inh: Kinase Inhibition Study on Inhibitors of Dyrk1b (Reaction Biology data) | shares compounds with NTMT1 inh | Recombinant Dyrk1b kinase assay, 10 uM ATP | Potency, µM, actives largely listed as inhibitors | actives 80% (n = 65) | AID 504429, 2011;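 active = compounds whose dose response shows an inhibitor phenotype against the kinase Dyrk1b; inactive = compounds showing no inhibitor phenotype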
CLK1 RBC: Kinase Inhibition Study on Inhibitors of CDC-like Kinase 1 (Reaction Biology data). Potency, µM, usual class: inhibitors. recombinant Clk1 kinase assay, 10 uM ATP. shares compounds with NTMT1 inh. AID 504430, 2011. actives 90% (n = 65);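 active = compounds that block the splicing kinase Clk1 enough to give a fitted half-inhibition concentration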
Active calls of the source: *; i = inactive; ? = inconclusive; . = no result shown; [ ] = remark or other dose. In the library only some 4.7% were active in any assay of this set; here they are far more common. Unless noted, calls come from the whole dose curve; as a rule, active = well fitted curve in the direction sought with a large enough effect; inconclusive = small, poorly fitted or top-dose-only effect, or another doubt; inactive = no such curve, though single readings can be large; an effect the other way counts as inactive or inconclusive.

SMILES	FH mod	HTT promoter inh	NTMT1 inh	GPR32 ag	HTT-AS promoter	DYRK1A inh-1	CLK4 inh-2	DYRK1A inh-2	CLK2 RBC	CLK3 inh	DYRK1B inh	CLK1 RBC	others
COc1ccc2c(c1)CC(C(=O)NCCCN1CCN(c3ccc(F)cc3)CC1)CO2 (centres undefined)	-9%	-37%	-15%	0	-23%	.	.	.	.	.	.	.
OCc1ccc(-c2ccc3ncnc(NCC4CCCO4)c3c2)o1 (centres undefined)	.	.	.	.	.	.	13*	i	i	i	45µM*	50µM*
COc1ccc(OCC(=O)NC2CC(=O)N(c3ccc4c(c3)OCCO4)C2)cc1 (centres undefined)	0%	-7%	15%	-16	19%	.	.	.	.	.	.	.
CN1CCN(c2ncc3nc(-c4cn(C)c5ccccc45)c(=O)n(Cc4cccs4)c3n2)CC1	.	.	.	.	.	.	.	.	.	.	.	.	CLK4 inh-1=-9%
COc1cccc(-c2ccc3ncnc(NCc4cccs4)c3c2)c1	.	.	-20%	.	.	7.3µM*	.	.	.	.	.	.
CN(Cc1nccs1)c1ncnc2ccc(-c3ccc4c(c3)OCO4)cc12	3%	.	7.1µM*	.	.	0.065µM*	0.02*	0.051µM*	0.59µM*	4.7µM*	0.18µM*	0.028µM*
O=C(NCc1ccc(S(=O)(=O)c2cc(F)cc(F)c2)cc1)c1ccc2nccn2c1	3%	.	-1%[57.5 µM]	.	.	.	.	.	.	.	.	.
Fc1c(-c2ccc3ncnc(NCc4cccs4)c3c2)ccc2c1OCO2	.	.	?	.	.	0.18µM*	0.13*	0.16µM*	4.4µM*	9.3µM*	2.3µM*	0.31µM*
c1csc(CNc2ncnc3ccc(-c4ccc5c(c4)OCCO5)cc23)c1	.	.	?	.	.	0.37µM*	.	.	.	.	.	.
